Assay outcomes (PubChem)
Shown are actives, neighbours in structure and some others; about 2.5% of the full set was active somewhere.
H9c2 protect: protects H9c2 cardiomyocytes from peroxide injury | H2O2 injury protection, ATPLite, 2 h | protection from H2O2 cell death, % at 20 µM | hit rate 0.63% among 360,000 | AID 588492;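 active means compounds giving at least 50% protection of heart cells from peroxide-induced death in the single-dose screen, raw or plate-pattern-corrected value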;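 further: 0% = DMSO wells with peroxide and 100% = DMSO wells without peroxide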
H9c2 TAG inh: inhibitors of triacylglycerol accumulation; AID 651582; H9c2 cells, Nile Red lipid (TAG) fluorescence; cells loaded with 200 µM oleic acid; hit rate 0.66% among 230,000; inhibition, % at 12.5 µM;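 active means pattern-corrected inhibition of lipid staining of at least 50% with the nuclear-stain viability signal not falling by more than 50%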;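 further: 0% = DMSO wells and 100% = triacsin C control wells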
CRFBP-R2 agonist: agonists of human CRF-binding protein/CRF-R2 receptor complex. HEK293 CRF-R2/CRF-BP, calcium dye fluorescence (FLIPR); percent of saturating CRF peptide response. activation, % at 13.2 µM. hit rate 0.46% among 350,000;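 active means activation of at least 50%, plus an integration ratio under a set limit after plate pattern correction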;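 further: plate controls were neutral control wells without compound for no effect and CRF at EC100 for full effect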
SKN-1 block: C. elegans SKN-1 inhibition. C. elegans VP596 Pgst-4::GFP/RFP ratio, acrylamide-induced, 24 h. inhibition, % at 21.8 µM. hit rate 0.49% among 360,000. AID 624304;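 active means interference check ratio from 0.5 to 1.5 plus GFP to RFP signal ratio inhibition reaching or exceeding a fixed threshold, cut at about 30% in these data, passing the limit was not always enough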
hiPSC survival: hiPSC single-cell survival enhancement; ATPlite luminescence; 100% = ROCK inhibitor wells, 0% = DMSO; hit rate 0.044% among 360,000; AID 602274; survival enhancement, % at 20 µM; in the data active means survival enhancement above about 18%;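 further: cells exposed to compounds for 16 hours before the ATP read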
CRFBP-R2 block: blocks CRF-induced signaling of the CRF-BP/CRF-R2 complex | HEK293 CRF-R2/CRF-BP, CRF-induced calcium fluorescence | inhibition, % at 11.8 µM | hit rate 0.59% among 350,000 | AID 588475;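 active means inhibition of the ligand-induced calcium signal above about 50% at the single tested concentration, limit read from the data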
* marks the source's active call; other numbers are inactive results.

Results for CN(C)c1ccc(C(=O)Nc2nnc(-c3ccc(Cl)cc3)o2)cc1 ?
H9c2 protect: 53*; H9c2 TAG inh: 4; CRFBP-R2 agonist: 2; SKN-1 block: 3; hiPSC survival: 0; CRFBP-R2 block: 5

Results for Clc1ccccc1N=Nc1ccccn1 ?
H9c2 protect: -2; H9c2 TAG inh: -13; CRFBP-R2 agonist: 63*; SKN-1 block: 24; hiPSC survival: 0; CRFBP-R2 block: -43

What do the screens show for `Clc1c(-c2ccccc2)nnn1-c1ccccc1`?
H9c2 protect: -5; CRFBP-R2 agonist: 0; SKN-1 block: 36*; hiPSC survival: 1; CRFBP-R2 block: 17

How did COc1cccc2c1C(=O)c1c(O)c3c(c(O)c1C2=O)C[C@@](O)(C(C)=O)C[C@@H]3O[C@H]1C[C@H](N)[C@H](O)[C@H](C)O1 do in these assays?
H9c2 protect: -13; H9c2 TAG inh: -18; CRFBP-R2 agonist: 83*; SKN-1 block: 68; hiPSC survival: -4; CRFBP-R2 block: -92

What do the screens show for `Cc1[nH]c2ccccc2c1C(=O)CSc1nccc(=O)[nH]1`?
H9c2 protect: -7; H9c2 TAG inh: 12; CRFBP-R2 agonist: 3; SKN-1 block: 9; hiPSC survival: 0; CRFBP-R2 block: 4

What do the screens show for `O=[N+]([O-])c1ccccc1NCCOc1ccccc1`?
H9c2 protect: -5; CRFBP-R2 agonist: -7; SKN-1 block: 46*; hiPSC survival: 2; CRFBP-R2 block: 30

Results for CCOC(=O)N1CCC(NC(=O)c2cc3c(-c4ccc(OC)c(OC)c4)nn(C)c3s2)CC1 ?
H9c2 protect: 63*; H9c2 TAG inh: 21; CRFBP-R2 agonist: -1; SKN-1 block: 14; hiPSC survival: -4; CRFBP-R2 block: 5

Results for CN1CCN(C(=O)c2cnc(Cc3c[nH]c4ccccc34)c(I)c2)CC1 ?
H9c2 protect: 2; H9c2 TAG inh: -5; SKN-1 block: 7; hiPSC survival: 0

How did COC(=O)CSc1nc2cc3c(cc2cc1C#N)OCO3 do in these assays?
H9c2 protect: 2; H9c2 TAG inh: 5; CRFBP-R2 agonist: 3; SKN-1 block: 26; hiPSC survival: -2; CRFBP-R2 block: -16

How did O=C(NC1CCCCC1)C(c1ccco1)N(C(=O)c1csnn1)c1cccc(Cl)c1 (stereo not drawn) do in these assays?
H9c2 protect: -4; CRFBP-R2 agonist: -1; SKN-1 block: -9; hiPSC survival: 0; CRFBP-R2 block: -1

What do the screens show for `C#CCOc1ccc(/C=C2\SC(=S)N(Cc3cccnc3)C2=O)cc1`?
H9c2 protect: -3; CRFBP-R2 agonist: 0; SKN-1 block: -8; hiPSC survival: -1; CRFBP-R2 block: 17

How did O=C(Nc1ccccc1F)C1CCCC1 do in these assays?
H9c2 protect: 7; H9c2 TAG inh: 4; CRFBP-R2 agonist: 0; SKN-1 block: 41*; hiPSC survival: -1; CRFBP-R2 block: -5

Results for Cc1cc(NC(=O)Cc2ccccc2)ccc1NC(=O)c1cccs1 ?
H9c2 protect: -1; H9c2 TAG inh: -6; CRFBP-R2 agonist: -3; SKN-1 block: -2; hiPSC survival: 1; CRFBP-R2 block: 57*

Results for O=c1[nH]c(SCc2nc3c(cnn3-c3ccccc3)c(=O)[nH]2)nc2ccccc12 ?
H9c2 protect: 53*; H9c2 TAG inh: 12; CRFBP-R2 agonist: -2; SKN-1 block: -24; hiPSC survival: 3; CRFBP-R2 block: -11

What do the screens show for `COC(=O)c1c(NC2=NS(=O)(=O)c3ccccc32)sc2c1CCC(C(C)(C)C)C2` (stereo not drawn)?
H9c2 protect: 12; H9c2 TAG inh: 48; CRFBP-R2 agonist: 5; SKN-1 block: 9; hiPSC survival: -1; CRFBP-R2 block: 0

How did CCCCNc1c(-c2cccnc2)nc2nc(C)cc(C)n12 do in these assays?
SKN-1 block: 20; hiPSC survival: 0

What do the screens show for `CCN(CC)S(=O)(=O)c1ccc(N/N=C/c2ccc(O)cc2O)nc1`?
H9c2 protect: 78*; CRFBP-R2 agonist: 1; SKN-1 block: 4; hiPSC survival: -1; CRFBP-R2 block: -15

Results for CC1(c2ccc(OC(F)F)cc2)NC(=O)N(CC(=O)Nc2cccnc2Cl)C1=O (stereo not drawn) ?
H9c2 protect: 5; H9c2 TAG inh: 19; CRFBP-R2 agonist: 96*; SKN-1 block: -1; hiPSC survival: 0; CRFBP-R2 block: -52

Results for Cc1ccc(S(=O)(=O)N2CCN(C(=O)c3cc(S(=O)(=O)N(C)C)ccc3N3CCCC3)CC2)c(C)c1 ?
H9c2 protect: 15; H9c2 TAG inh: 2; CRFBP-R2 agonist: -1; SKN-1 block: 17; hiPSC survival: -1; CRFBP-R2 block: -12

What do the screens show for `O=C(NC(=S)N1CCN(c2ccc(C(F)(F)F)cc2[N+](=O)[O-])CC1)c1cccs1`?
H9c2 protect: -1; CRFBP-R2 agonist: -5; SKN-1 block: -3; hiPSC survival: -4; CRFBP-R2 block: -21

What do the screens show for `O=C1c2cccc3c(O)ccc(c23)C(=O)N1Cc1ccco1`?
H9c2 protect: 18; H9c2 TAG inh: -8; CRFBP-R2 agonist: 252*; SKN-1 block: -48; hiPSC survival: 0; CRFBP-R2 block: -216

What do the screens show for `COC(=O)[C@@]12C[C@@H](CC(=O)NCC3CCCCC3)C(=O)N(Cc3cccc4ccccc34)C1=CCC(C)(C)C2`?
SKN-1 block: 10

What do the screens show for `CC(=O)c1cn(Cc2ccccc2)c(=O)n(Cc2ccc(F)cc2)c1=O`?
H9c2 protect: 5; H9c2 TAG inh: 23; CRFBP-R2 agonist: 0; SKN-1 block: 3; hiPSC survival: 6; CRFBP-R2 block: -5

How did O=c1c2ccccc2nc2n1-c1ccccc1CCC2 do in these assays?
H9c2 protect: 1; H9c2 TAG inh: -1; CRFBP-R2 agonist: 1; SKN-1 block: -7; hiPSC survival: -2; CRFBP-R2 block: 4

Results for COc1cccc(OCCn2cc(C(C)=O)c3ccccc32)c1 ?
H9c2 protect: -18; H9c2 TAG inh: -12; CRFBP-R2 agonist: 0; SKN-1 block: 4; hiPSC survival: 0; CRFBP-R2 block: 11

Results for CC(C)c1ccc(S(=O)(=O)N2CCN(CC(O)CN3CCOCC3)CC2)cc1 (stereo not drawn) ?
H9c2 protect: -6; H9c2 TAG inh: -2; CRFBP-R2 agonist: 0; SKN-1 block: 16; hiPSC survival: 0; CRFBP-R2 block: -10

Results for CSC1=C(C#N)C(c2ccc(Cl)cc2)C2=C(CC(C)(C)CC2=O)N1 (stereo not drawn) ?
H9c2 protect: 0; CRFBP-R2 agonist: -1; SKN-1 block: 35*; hiPSC survival: 0; CRFBP-R2 block: -5

What do the screens show for `CCOc1ccc2[nH]c(C)cc(=O)c2c1`?
H9c2 protect: 0; CRFBP-R2 agonist: 2; SKN-1 block: -4; hiPSC survival: 2; CRFBP-R2 block: 1
